From PubChem BioAssay (NCATS)
Values without a mark were called inactive. The call rests on the fitted dose curve; in most records, active means well fitted curve in the direction sought with a large enough effect; inconclusive means small, poorly fitted or top-dose-only effect, or another doubt; inactive means no such curve, though single readings can be large; an effect the other way counts as inactive or inconclusive. Records with an inconclusive call do not appear.

Target: Ferritin light chain (Equus caballus) (UniProt P02791)
Assay: qHTS Validation Assay for Identification of Novel General Anesthetics (AID 2323); further: on the % scale 0 is the no-effect control and ±100 the full control effect
Conditions: horse apoferritin, anesthetic-site fluorescent probe displacement; series mostly up to 76.9 µM; activity change, negative = inhibition: at the top concentration
Summary of the method: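 Normalized fluorescence response, scaled between free 1-AMA and 1-AMA/apoferritin complex, fitted to a four-parameter Hill equation for concentration-effect values. Binding mix: 10 uM horse-spleen apoferritin, 50% saturated 1-AMA in PBS; read 380/535 nm after 10 min.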

Ferritin light chain (Equus caballus), sequence (P02791 2-175 limits assumed): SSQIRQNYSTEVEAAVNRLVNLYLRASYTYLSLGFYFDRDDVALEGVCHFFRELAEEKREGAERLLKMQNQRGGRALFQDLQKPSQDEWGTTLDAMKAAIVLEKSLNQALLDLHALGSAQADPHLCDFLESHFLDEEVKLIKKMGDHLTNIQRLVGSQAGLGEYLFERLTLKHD

In order of falling “activity change, negative = inhibition” value:
1. NCCCCCC(=O)O  21.3%
2. C[C@](N)(Cc1ccc(O)c(O)c1)C(=O)O  -1.5%
3. COc1ccccc1OCC(O)CN1CCN(CC(=O)Nc2c(C)cccc2C)CC1 (configuration not stated)  -6.04%
4. COC(=O)Nc1nc2ccc(C(=O)c3cccs3)cc2[nH]1  -6.14%
5. Cc1ccc(C(=O)Nc2ccc(S(=O)(=O)O)c3cc(S(=O)(=O)O)cc(S(=O)(=O)O)c23)cc1NC(=O)c1cccc(NC(=O)Nc2cccc(C(=O)Nc3cc(C(=O)Nc4ccc(S(=O)(=O)O)c5cc(S(=O)(=O)O)cc(S(=O)(=O)O)c45)ccc3C)c2)c1  -6.63%
6. O=c1c(O)c(-c2ccc(O)c(O)c2)oc2cc(O)cc(O)c12  -8.68%
7. CN1C(C(=O)Nc2ccccn2)=C(O)c2ccccc2S1(=O)=O  -9.55%
8. CN1CCN(C2=Nc3cc(Cl)ccc3Nc3ccccc32)CC1  -14.1%

Target: ATP-dependent DNA helicase Q1 (Homo sapiens) (UniProt P46063)
Assay: qHTS Validation Assay for Inhibitors of RecQ-Like Dna Helicase 1 (RECQ1) (AID 2353);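 further: plate controls were DMSO vehicle for no effect and enzyme-free control for full effect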
Conditions: recombinant RECQ1 helicase DNA unwinding assay; series mostly up to 25.6 µM; activity change, negative = inhibition: at the top concentration
Summary of the method: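 RECQ1T1 50 nM; forked duplex (20 bp + 30-nt ss tails) 200 nM, ATP 2 mM final; pH 8.0, 2 mM MgCl2, 2.5 ug/ml poly(dI-dC); 15 min compound preincubation; discontinuous kinetic read over 2 h at RT.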

ATP-dependent DNA helicase Q1 (Homo sapiens), sequence (P46063 whole entry, looked up): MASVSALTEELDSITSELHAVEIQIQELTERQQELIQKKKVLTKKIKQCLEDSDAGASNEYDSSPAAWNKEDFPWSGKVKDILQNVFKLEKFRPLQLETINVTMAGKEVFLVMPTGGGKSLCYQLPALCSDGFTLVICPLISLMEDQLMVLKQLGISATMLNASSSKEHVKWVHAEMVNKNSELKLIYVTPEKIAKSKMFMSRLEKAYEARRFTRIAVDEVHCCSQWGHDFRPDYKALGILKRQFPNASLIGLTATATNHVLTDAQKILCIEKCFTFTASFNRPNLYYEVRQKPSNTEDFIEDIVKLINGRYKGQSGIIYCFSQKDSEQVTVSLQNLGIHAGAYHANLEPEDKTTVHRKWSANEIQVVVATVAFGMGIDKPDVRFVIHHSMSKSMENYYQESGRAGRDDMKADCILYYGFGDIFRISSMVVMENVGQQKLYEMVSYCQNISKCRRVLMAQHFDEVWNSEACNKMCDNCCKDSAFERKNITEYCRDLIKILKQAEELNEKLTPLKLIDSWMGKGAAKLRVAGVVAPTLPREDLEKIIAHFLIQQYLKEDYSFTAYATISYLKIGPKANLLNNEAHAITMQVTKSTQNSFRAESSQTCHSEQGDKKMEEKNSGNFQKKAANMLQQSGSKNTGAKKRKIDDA

In order of rising “activity change, negative = inhibition” value:
1. O=C(c1ccc(OCCN2CCCCC2)cc1)c1c(-c2ccc(O)cc2)sc2cc(O)ccc12  -23.6%
2. Clc1ccccc1C(c1ccccc1)(c1ccccc1)n1ccnc1  -17.6%
3. CC(C)C(=O)Nc1ccc([N+](=O)[O-])c(C(F)(F)F)c1  -9.58%
4. CN(C)CCCN1c2ccccc2CCc2ccc(Cl)cc21  -7.96%
5. Cc1cc(C(C)(C)C)cc(C)c1CC1=NCCN1  -7.44%
6. NC(CO)C(=O)NNCc1ccc(O)c(O)c1O (configuration not stated)  -7.25%
7. CCCCc1oc2ccccc2c1C(=O)c1cc(I)c(OCCN(CC)CC)c(I)c1  -6.41%
8. OCCN1CCN(CCCN2c3ccccc3Sc3ccc(C(F)(F)F)cc32)CC1  -5.46%
9. O=C(Nc1ccc([N+](=O)[O-])cc1Cl)c1cc(Cl)ccc1O  -5.21%
10. C[C@](N)(Cc1ccc(O)c(O)c1)C(=O)O  -4.28%
11. Cc1cnc(C(=O)NCCc2ccc(S(=O)(=O)NC(=O)NC3CCCCC3)cc2)cn1  -3.14%
12. OCCN(CCO)c1nc(N2CCCCC2)c2nc(N(CCO)CCO)nc(N3CCCCC3)c2n1  -3.08%
13. CCOC(=O)C(C)(C)Oc1ccc(Cl)cc1  -3.04%
14. CN1CCN(C2=Nc3cc(Cl)ccc3Nc3ccccc32)CC1  -1.59%
15. CN(Cc1cnc2nc(N)nc(N)c2n1)c1ccc(C(=O)N[C@@H](CCC(=O)O)C(=O)O)cc1  -1.04%
16. CN(C)C(=O)C(CCN1CCC(O)(c2ccc(Cl)cc2)CC1)(c1ccccc1)c1ccccc1  -0.818%
17. CN1C(C(=O)Nc2ccccn2)=C(O)c2ccccc2S1(=O)=O  -0.484%
18. COC(=O)Nc1nc2ccc(C(=O)c3cccs3)cc2[nH]1  -0.432%
19. CCOC(=O)c1ncn2c1CN(C)C(=O)c1cc(F)ccc1-2  -0.106%
20. Clc1ccc2c(c1)C(N1CCNCC1)=Nc1ccccc1O2  6.61%
21. COc1ccccc1OCC(O)CN1CCN(CC(=O)Nc2c(C)cccc2C)CC1 (configuration not stated)  7.76%

Target: RecQ-like DNA helicase BLM (Homo sapiens) (UniProt P54132)
Assay: qHTS Validation Assay for Inhibitors of Bloom's syndrome helicase (BLM) (AID 2364);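 further: plate controls were DMSO vehicle for no effect and enzyme-free control for full effect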
Conditions: BLM helicase DNA unwinding, fluorescence, in vitro; series mostly up to 57.1 µM; activity change, negative = inhibition: at the top concentration
Summary of the method: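 BLM 50 nM in 25 mM Tris-HCl pH 8.0, 5 mM NaCl, 2 mM MgCl2, 1 mM DTT, 0.01% Tween-20, 2.5 ug/ml poly(dI-dC); 15 min cpd preinc, RT. Start: 200 nM forked DNA + 2 mM ATP (final). TAMRA read, 2 reads 2 h apart.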

RecQ-like DNA helicase BLM (Homo sapiens), sequence (P54132 whole entry, looked up): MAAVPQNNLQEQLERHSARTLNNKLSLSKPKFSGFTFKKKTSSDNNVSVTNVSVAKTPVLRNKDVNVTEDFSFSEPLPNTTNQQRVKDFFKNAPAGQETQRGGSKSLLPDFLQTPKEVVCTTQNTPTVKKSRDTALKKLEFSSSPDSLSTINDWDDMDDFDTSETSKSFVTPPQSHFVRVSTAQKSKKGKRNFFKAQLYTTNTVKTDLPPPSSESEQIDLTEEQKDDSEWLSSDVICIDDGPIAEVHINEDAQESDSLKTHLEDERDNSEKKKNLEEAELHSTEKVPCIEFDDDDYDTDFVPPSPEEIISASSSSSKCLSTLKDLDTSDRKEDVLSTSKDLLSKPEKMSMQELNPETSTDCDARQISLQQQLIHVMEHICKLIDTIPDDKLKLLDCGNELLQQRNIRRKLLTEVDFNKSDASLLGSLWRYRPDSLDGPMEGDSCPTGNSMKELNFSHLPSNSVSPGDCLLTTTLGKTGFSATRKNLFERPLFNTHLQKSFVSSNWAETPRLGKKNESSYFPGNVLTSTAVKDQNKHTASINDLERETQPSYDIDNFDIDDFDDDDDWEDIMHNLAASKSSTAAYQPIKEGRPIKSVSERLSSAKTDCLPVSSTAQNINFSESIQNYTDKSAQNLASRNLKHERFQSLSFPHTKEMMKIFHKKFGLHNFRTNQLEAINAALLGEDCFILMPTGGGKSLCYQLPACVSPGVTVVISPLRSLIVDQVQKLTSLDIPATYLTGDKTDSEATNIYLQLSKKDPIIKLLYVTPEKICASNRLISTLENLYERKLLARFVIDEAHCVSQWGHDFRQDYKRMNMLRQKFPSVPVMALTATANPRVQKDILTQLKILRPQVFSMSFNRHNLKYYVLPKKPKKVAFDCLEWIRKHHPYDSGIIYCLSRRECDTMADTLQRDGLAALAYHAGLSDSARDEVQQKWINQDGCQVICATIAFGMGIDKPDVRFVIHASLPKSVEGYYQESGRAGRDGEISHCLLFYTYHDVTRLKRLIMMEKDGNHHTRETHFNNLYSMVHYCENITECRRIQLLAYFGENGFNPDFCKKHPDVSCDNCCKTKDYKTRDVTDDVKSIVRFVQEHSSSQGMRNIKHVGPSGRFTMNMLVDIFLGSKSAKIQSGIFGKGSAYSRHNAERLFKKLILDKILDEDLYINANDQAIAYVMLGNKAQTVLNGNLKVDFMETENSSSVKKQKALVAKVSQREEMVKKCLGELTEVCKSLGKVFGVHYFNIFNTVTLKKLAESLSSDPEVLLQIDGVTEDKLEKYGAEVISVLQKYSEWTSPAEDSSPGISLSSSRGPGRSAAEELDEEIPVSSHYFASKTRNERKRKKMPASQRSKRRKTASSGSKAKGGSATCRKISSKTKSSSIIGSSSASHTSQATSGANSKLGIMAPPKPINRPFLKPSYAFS

In order of rising “activity change, negative = inhibition” value:
1. CCOC(=O)C(C)(C)Oc1ccc(Cl)cc1  -12.2%
2. CC(C)C(=O)Nc1ccc([N+](=O)[O-])c(C(F)(F)F)c1  -12%
3. NCCCCCC(=O)O  -11.8%
4. Clc1ccc2c(c1)C(N1CCNCC1)=Nc1ccccc1O2  -9.33%
5. NC(CO)C(=O)NNCc1ccc(O)c(O)c1O (configuration not stated)  -7.96%
6. OCCN1CCN(CCCN2c3ccccc3Sc3ccc(C(F)(F)F)cc32)CC1  -5.12%
7. CN(C)CCCN1c2ccccc2CCc2ccc(Cl)cc21  0.588%
8. Cc1ccc(C(=O)Nc2ccc(S(=O)(=O)O)c3cc(S(=O)(=O)O)cc(S(=O)(=O)O)c23)cc1NC(=O)c1cccc(NC(=O)Nc2cccc(C(=O)Nc3cc(C(=O)Nc4ccc(S(=O)(=O)O)c5cc(S(=O)(=O)O)cc(S(=O)(=O)O)c45)ccc3C)c2)c1  14.1%

System: not listed separately
Assay: Cytometric Cell-Based qHTS for Inhibitors of the mTORC1 Signaling Pathway in MEF (Tsc2-/-, p53-/-) Cells (AID 2660);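 further: Tsc2 and p53 null MEFs carrying empty vector with compound for 24 h; percent of cells above a phospho-rpS6 to PI ratio cutoff in each well; plate controls were DMSO for no effect and rapamycin for full effect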
Conditions: mTORC1 pathway cytometry; series mostly up to 38.3 µM; activity change, negative = inhibition: at the top concentration
Summary of the method: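 Immunofluorescence qHTS of rpS6 Ser235/236 phosphorylation: MEFs (Tsc2-/-, p53-/-) treated 24 h, 37 C, in DMEM + 10% FBS. Alexa-488 signal normalized to PI count, referenced to rapamycin (7.5 nM) and DMSO; PI cell number recorded for viability.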

In order of falling “activity change, negative = inhibition” value:
1. CCN1CCCC1CNC(=O)c1cc(S(=O)(=O)CC)c(N)cc1OC (configuration not stated)  12.1%
2. Cc1cnc(C(=O)NCCc2ccc(S(=O)(=O)NC(=O)NC3CCCCC3)cc2)cn1  7.33%
3. CN1CCN(C2=Nc3cc(Cl)ccc3Nc3ccccc32)CC1  6.5%
4. COc1ccccc1OCC(O)CN1CCN(CC(=O)Nc2c(C)cccc2C)CC1 (configuration not stated)  5.77%
5. COc1ccccc1OCCNCC(O)COc1cccc2[nH]c3ccccc3c12 (configuration not stated)  5.44%
6. CCOC(=O)C(C)(C)Oc1ccc(Cl)cc1  4.92%
7. OCCN(CCO)c1nc(N2CCCCC2)c2nc(N(CCO)CCO)nc(N3CCCCC3)c2n1  4.81%
8. COc1cc2nc(N(C)CCCNC(=O)C3CCCO3)nc(N)c2cc1OC (configuration not stated)  4.13%
9. Cc1ccc(C(=O)Nc2ccc(S(=O)(=O)O)c3cc(S(=O)(=O)O)cc(S(=O)(=O)O)c23)cc1NC(=O)c1cccc(NC(=O)Nc2cccc(C(=O)Nc3cc(C(=O)Nc4ccc(S(=O)(=O)O)c5cc(S(=O)(=O)O)cc(S(=O)(=O)O)c45)ccc3C)c2)c1  3.81%
10. CN1C(C(=O)Nc2ccccn2)=C(O)c2ccccc2S1(=O)=O  3.55%
11. Clc1ccc2nsnc2c1NC1=NCCN1  1.67%
12. Clc1ccccc1C(c1ccccc1)(c1ccccc1)n1ccnc1  0.674%
13. CCCCc1oc2ccccc2c1C(=O)c1cc(I)c(OCCN(CC)CC)c(I)c1  0.573%
14. C[C@H]1c2cccc(O)c2C(O)=C2C(=O)[C@]3(O)C(O)=C(C(N)=O)C(=O)[C@@H](N(C)C)[C@@H]3[C@@H](O)[C@@H]21  -0.0942%
15. Cc1cn([C@H]2C[C@H](N=[N+]=[N-])[C@@H](CO)O2)c(=O)[nH]c1=O  -0.252%
16. O=C(Nc1ccc([N+](=O)[O-])cc1Cl)c1cc(Cl)ccc1O  -0.595%
17. NCCCCCC(=O)O  -0.714%
18. CCOC(=O)c1ncn2c1CN(C)C(=O)c1cc(F)ccc1-2  -1.06%
19. CN(Cc1cnc2nc(N)nc(N)c2n1)c1ccc(C(=O)N[C@@H](CCC(=O)O)C(=O)O)cc1  -2.28%
20. CC#C[C@]1(O)CC[C@H]2[C@@H]3CCC4=CC(=O)CCC4=C3[C@@H](c3ccc(N(C)C)cc3)C[C@@]21C  -3.8%
21. CC(C)C(=O)Nc1ccc([N+](=O)[O-])c(C(F)(F)F)c1  -3.94%
22. NC(CO)C(=O)NNCc1ccc(O)c(O)c1O (configuration not stated)  -6.82%
23. O=c1c(O)c(-c2ccc(O)c(O)c2)oc2cc(O)cc(O)c12  -7.24%
24. Cc1cc(C(C)(C)C)cc(C)c1CC1=NCCN1  -22.8%
25. CN(C)CCCN1c2ccccc2CCc2ccc(Cl)cc21  -29.2%
